Measured values taken from PubChem BioAssay (NCATS).
Results filed as inconclusive are left out. The source made the active and inactive calls. Unless noted, the call rests on the fitted dose curve; in most records, active means well fitted curve in the direction sought with a large enough effect; inconclusive means small, poorly fitted or top-dose-only effect, or another doubt; inactive means no such curve, though single readings can be large; an effect the other way counts as inactive or inconclusive.

Experiments:
[1] = Cytotoxicity counterscreen for NFkB agonists and antagonists (AID 624476); settings: NFkB reporter cell line viability counterscreen; series mostly up to 46.1 µM;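 further: cells exposed to compound for 48 hours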; further: potency means the concentration at half of the fitted maximal effect
[2] = qHTS Assay for Identification of Small Molecule Antagonists for NFkB Signaling Pathway. (AID 624479; calls by dose curve;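 further: pathway stimulated with TNF alpha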; further: potency means the concentration at half of the fitted maximal effect); settings: NFkB pathway reporter cell assay, antagonist mode; series mostly up to 38.3 µM
[3] = Cell Proliferation Assay against the TMD8 Cell Line (AID 651645); settings: TMD8 DLBCL cell line proliferation/viability; at 46.1 µM (top of the series);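 further: cells exposed to compound for 48 h before reading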
In short: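 TMD8 cells, 500/well in RPMI with 5% FBS, dosed immediately and grown 48 h at 37 C, 5% CO2. CellTiter-Glo luminescence normalised to DMSO 100% and 9.2 uM bortezomib (final) 0%.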

[4] = Cell Proliferation Assay against the HBL1 Cell Line (AID 651646); settings: HBL1 DLBCL cells; at 46.1 µM (top of the series);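 further: cells exposed to compound for 48 h before reading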
In short: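 Luminescent ATP read-out (CellTiter-Glo) after 48 h compound exposure of HBL1 cells at 37 °C; percent activity was scaled between DMSO as 100% and 9.2 uM bortezomib (final) as 0%.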

[5] = Cell Proliferation Assay against the TMD8 Cell Line (Caspase readout at 16 hrs) (AID 651712); settings: TMD8 lymphoma cells, caspase activation luminescence; series mostly up to 46.1 µM; further: potency means the concentration at half of the fitted maximal effect
In short: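 Apoptotic response of TMD8 cells was judged from caspase 3/7 activation following a 16 hour compound incubation at 37 °C. Luminescent signal was converted to percent activity, with DMSO set as 0% and 9.2 uM final bortezomib as 100%.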

[6] = Cell Proliferation Assay against the TMD8 Cell Line (Caspase readout at 8 hrs) (AID 651713); settings: TMD8 lymphoma cells, caspase activation luminescence; series mostly up to 46.1 µM; further: potency means the concentration at half of the fitted maximal effect
In short: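 Percent activity derived from Caspase-Glo signal, DMSO set to 0% and bortezomib (9.2 uM final) to 100%. TMD8 cells were exposed to compound for 8 h in RPMI with 5% FBS.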

| SMILES | Potency [1] | Potency [2] | viability (% of control) [3] [%] | viability, percent of control [4] [%] | Potency [5] | Potency [6] |
| --- | --- | --- | --- | --- | --- | --- |
| CC(C)c1ccccc1Cc1cc(C(=O)Nc2ccc(S(=O)(=O)c3ccccc3C(C)(C)C)cc2)c(O)c(O)c1O | 14.8 µM (active) | 13.3 µM (active) | 9.33 | 21.6 | 6.62 µM (active) | – |
| COCCn1c2c([n+](Cc3cnccn3)c1C)C(=O)c1ccccc1C2=O | 0.0118 µM (active) | – | 1.68 | 1.98 | inactive | – |
| CC[C@@H]1C(=O)N(C)c2cnc(Nc3ccc(C(=O)NC4CCN(C)CC4)cc3OC)nc2N1C1CCCC1 | 16.6 µM (active) | 13.3 µM (active) | 4.43 | 5.81 | 1.18 µM (active) | 29.6 µM (active) |
| CC(NCc1ccc2c(c1)nc(NC(=O)c1ccc(-c3cn[nH]c3)s1)n2CC(C)(C)O)C(C)(C)C (stereo not given) | 0.332 µM (active) | 0.0266 µM (active) | 1.7 | 1.76 | – | 0.332 µM (active) |
| C=CC(=O)Nc1cc2c(Nc3ccc(F)c(Cl)c3)ncnc2cc1OCCCN1CCOCC1 | 23.5 µM (active) | 16.8 µM (active) | 0.581 | 0.769 | – | 14.8 µM (active) |
| NC(=O)c1c(OCc2c(F)cc(Br)cc2F)nsc1NC(=O)NCCCCN1CCCC1 | inactive | – | 8.16 | 4.14 | inactive | – |
| O=C(NCCS(=O)(=O)c1ccc(C(F)(F)F)cn1)c1ccc(Cl)cc1 | inactive | inactive | 96.1 | 92 | inactive | inactive |
| CN1CCN(c2ccc3nc(-c4c(N)c5c(F)cccc5[nH]c4=O)[nH]c3c2)CC1 | 16.6 µM (active) | 0.421 µM (active) | -0.299 | 0.538 | – | 18.7 µM (active) |
